Only some compounds are listed: those with a hit (about 10% of all), similar ones and a draw of the others.
Gal4-VP16 FLuc: Gal4-VP16 reporter inhibition counter-screen. Potency, µM (series often up to 53.6 µM), usual class: inhibitors. Drosophila S2 Gal4-VP16 UAS-luciferase, luminescence, 20 h. AID 2546. 3.5% of 310,000 active;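 also: Gal4-VP16 expression switched on by copper sulfate through the metallothionein promoter; nearly all actives have a fitted effect of over 50% in size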
RORg inh: blocks mouse ROR gamma transcriptional activity; AID 2551; Drosophila S2 Gal4-RORgamma UAS-luciferase reporter, 20 h; 5.4% of 310,000 active; Potency, µM (doses to about 53.6 µM), most hits filed as inhibitors; also: nearly all actives have a fitted effect of over 60% in size
Target sequence (P51450 whole entry, looked up, the tested form may be a part): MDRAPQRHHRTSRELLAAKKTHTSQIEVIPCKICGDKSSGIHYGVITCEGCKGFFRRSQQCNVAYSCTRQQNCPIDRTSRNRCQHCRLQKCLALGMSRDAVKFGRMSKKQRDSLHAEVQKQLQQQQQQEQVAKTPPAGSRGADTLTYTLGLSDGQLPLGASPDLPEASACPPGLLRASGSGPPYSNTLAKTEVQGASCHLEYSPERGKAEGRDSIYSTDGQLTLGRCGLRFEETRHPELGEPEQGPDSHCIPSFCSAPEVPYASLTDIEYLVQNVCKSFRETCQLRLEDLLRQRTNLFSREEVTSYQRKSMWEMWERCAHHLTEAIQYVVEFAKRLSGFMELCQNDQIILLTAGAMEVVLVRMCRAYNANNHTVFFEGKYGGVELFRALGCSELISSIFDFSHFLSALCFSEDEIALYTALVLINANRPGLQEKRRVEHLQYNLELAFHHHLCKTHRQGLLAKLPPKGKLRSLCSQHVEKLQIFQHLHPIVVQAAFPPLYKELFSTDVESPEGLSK
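A Gal4/UAS one-hybrid system in insect cells: metallothionein-promoter Gal4–ROR gamma fusion plus Photinus luciferase reporter. Copper sulfate 700 uM final, 20 hr ambient incubation, luminescent detection after 10 min with reagent.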
KB-3-1 tox: KB-3-1 parental cell cytotoxicity | KB-3-1 viability, CellTiter-Glo ATP luminescence, 72 h | Potency, µM (titrated, usually from 46.1 µM), actives largely listed as cytotoxic | 1.4% of 400,000 active; also: nearly all actives have a fitted effect of over 60% in size
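Screening of KB-3-1 cells (DMEM, 10% FBS, phenol-red free) ran from lowest to highest compound concentration; after 72 h at 37 °C viability was read luminescently and curves fitted.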
SW480 rerep: induces DNA re-replication in SW480 colon adenocarcinoma cells | 1.8% of 340,000 active | AID 624297 | SW480 DNA re-replication, Hoechst DNA content imaging, 48 h | Potency, µM (series often up to 46.1 µM), actives largely listed as activators; also: nearly all actives have a fitted effect of over 55% in size
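Image-based DNA-content assay: after two days of treatment, nuclei were labelled with the DNA dye Hoechst and imaged, and hits were compounds raising the count of nuclei showing high fluorescence intensity.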
MCF10A rerep: inducers of DNA re-replication in MCF 10A breast cells; AID 624296; 2.9% of 350,000 active; MCF 10A DNA re-replication, Hoechst nuclear intensity, 48 h; Potency, µM (series often up to 46.1 µM), usual class: activators; also: nearly all actives have a fitted effect of over 50% in size
KB-V1 MDR tox: kills drug-selected multidrug resistant KB-V1 cells; KB-V1 MDR cells viability, CellTiter-Glo, 72 h; Potency, µM (highest dose often 46.1 µM), usual class: cytotoxic; 3.4% of 400,000 active; AID 1347076; also: nearly all actives have a fitted effect of over 60% in size
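Cytotoxicity toward P-gp-expressing KB-V1 cells was determined as loss of CellTiter-Glo luminescence after 72 h at 37 degrees C. Compounds were tested in quantitative HTS format across a concentration range, with curves fitted to normalized data.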
A number is an active result; [ ] = another dose, or the depositor's remark. Calls follow the shape of the dose curve; as a rule, active = well fitted curve in the direction sought with a large enough effect; inconclusive = small, poorly fitted or top-dose-only effect, or another doubt; inactive = no such curve, though single readings can be large; an effect the other way counts as inactive or inconclusive.

Screening CC(C)(C#N)NC(=O)C1CCCN1S(=O)(=O)c1ccc2ccccc2c1 (stereo not given) returned Gal4-VP16 FLuc inactive, RORg inh inactive, KB-3-1 tox inconclusive, SW480 rerep 23µM, MCF10A rerep inconclusive and KB-V1 MDR tox inconclusive.
`C=CCC(Nc1ccco1)c1ccccc1` (stereo not given) gave Gal4-VP16 FLuc 17.8µM, RORg inh inactive, KB-3-1 tox inactive, SW480 rerep inactive, MCF10A rerep inactive and KB-V1 MDR tox inactive.
`CC1=C(C(=O)Nc2ccccc2C)C(c2ccc(C)o2)n2c(s/c(=C/c3ccccc3)c2=O)=N1` (stereo not given) gave Gal4-VP16 FLuc inactive, RORg inh inactive, KB-3-1 tox inactive, SW480 rerep inactive, MCF10A rerep inactive and KB-V1 MDR tox inactive.
Screening Cc1cc(Nc2ccccc2)n2nc(C)c(-c3ccccc3)c2n1 returned Gal4-VP16 FLuc inactive, RORg inh inactive, KB-3-1 tox inactive, SW480 rerep inconclusive, MCF10A rerep inactive and KB-V1 MDR tox inconclusive.
CC1=NN(c2nc(-c3ccc(C)cc3)cs2)C(=O)C1N=Nc1cccc(O)c1 (stereo not given) was read as Gal4-VP16 FLuc inactive, RORg inh inactive, KB-3-1 tox inactive, SW480 rerep inactive, MCF10A rerep inactive and KB-V1 MDR tox inactive.
For O=C(Nc1nnc(C2CCCCC2)s1)C1CCN(C(=O)c2ccco2)CC1 the results were KB-3-1 tox inconclusive and KB-V1 MDR tox inactive.
`O=[N+]([O-])c1ccc(NN=C(Oc2ccccc2)c2ccc([N+](=O)[O-])cc2)cc1` gave KB-3-1 tox inconclusive and KB-V1 MDR tox inactive.
Nc1nc(N)c2nc(CNc3ccc(C(=O)NC(CCC(=O)O)C(=O)O)cc3)cnc2n1 (stereo not given) was read as Gal4-VP16 FLuc inactive, RORg inh inactive, KB-3-1 tox inactive, SW480 rerep inactive, MCF10A rerep inactive and KB-V1 MDR tox inactive.
COCCNC(=S)N/N=C(\C)c1ccccc1OC was read as Gal4-VP16 FLuc 6.3µM, RORg inh 2.5µM, KB-3-1 tox inactive, SW480 rerep inactive, MCF10A rerep inactive and KB-V1 MDR tox inactive.
Screening CCOC(=O)c1c(N)n(-c2ccccc2CC)c2nc3ccccc3nc12 returned KB-3-1 tox inactive and KB-V1 MDR tox inconclusive.
Screening CC1=C(C(=O)N2CCCCCC2)CC(CC(=O)NCCN2CCOCC2)C(=O)N1Cc1ccc(C(C)(C)C)cc1 (stereo not given) returned KB-3-1 tox inactive and KB-V1 MDR tox inactive.
Cn1c(=O)c2c(nc(NCCCO)n2CCc2ccccc2)n(C)c1=O was read as Gal4-VP16 FLuc inactive, RORg inh inactive, KB-3-1 tox inactive, SW480 rerep inactive, MCF10A rerep inactive and KB-V1 MDR tox inactive.
`COc1ccccc1N1C(=O)c2ccc(C(=O)Nc3ccccc3O)cc2C1=O` gave Gal4-VP16 FLuc inactive, RORg inh inactive, KB-3-1 tox inactive, SW480 rerep inactive, MCF10A rerep inactive and KB-V1 MDR tox inactive.
COC/C=C/C1=CC2=CC(=O)C(C)(OC(=O)CCc3ccccc3)C(=O)C2=CO1 (stereo not given) was read as Gal4-VP16 FLuc inactive and RORg inh inactive.
`Cc1ccccc1Cn1c(=O)n(CCCCC(=O)NCc2ccccc2Cl)c(=O)c2ccccc21` gave KB-3-1 tox inactive and KB-V1 MDR tox inactive.
`Fc1ccc(CNC(=S)Nc2cccc(C(F)(F)F)c2)cc1` gave Gal4-VP16 FLuc inconclusive, RORg inh inconclusive, KB-3-1 tox inconclusive, SW480 rerep inactive, MCF10A rerep inactive and KB-V1 MDR tox 21µM.
For CN(Cc1ccco1)c1ncnc2ccc(-c3ccc4c(ccn4C)c3)cc12 the results were KB-3-1 tox inconclusive, SW480 rerep 3.7µM, MCF10A rerep inconclusive and KB-V1 MDR tox inactive.
Screening CCCC(C(=O)NC(C)(C)C)N(Cc1ccccc1Cl)C(=O)c1snc(C(N)=O)c1N (stereo not given) returned Gal4-VP16 FLuc inactive, RORg inh inactive, KB-3-1 tox inactive, SW480 rerep inconclusive, MCF10A rerep 13µM and KB-V1 MDR tox inconclusive.
For Cc1cccc2nc(CSc3ccc(Cl)cc3)cn12 the results were Gal4-VP16 FLuc inconclusive, RORg inh 7.94µM, KB-3-1 tox inactive, SW480 rerep inactive, MCF10A rerep inactive and KB-V1 MDR tox inconclusive.
CCCCOCCCNC(=O)C[C@@H]1C[C@@]2(C(=O)OCC)CCCC=C2N(Cc2ccc3c(c2)OCO3)C1=O was read as KB-3-1 tox inactive and KB-V1 MDR tox inconclusive.
O=C(COc1ccccc1)OCC(=O)c1ccc(O)cc1O was read as KB-3-1 tox inactive, SW480 rerep inconclusive, MCF10A rerep inactive and KB-V1 MDR tox inactive.
Screening Cc1cc(/C=N/n2c(COc3ccccc3C)nc3ccccc3c2=O)c(O)c([N+](=O)[O-])c1 returned Gal4-VP16 FLuc 35µM, RORg inh 14µM, KB-3-1 tox inactive, SW480 rerep 13µM, MCF10A rerep inactive and KB-V1 MDR tox inactive.
COC(=O)c1ccc(CN2C(=O)C3CCCCC3C2=O)o1 (stereo not given) was read as Gal4-VP16 FLuc 4.47µM, RORg inh 2.82µM, KB-3-1 tox inactive, SW480 rerep inactive, MCF10A rerep inactive and KB-V1 MDR tox inconclusive.
For Cc1ccc(CNS(=O)(=O)c2ccc3[nH]c4c(c3c2)CCCCC4)cc1 the results were KB-3-1 tox inconclusive and KB-V1 MDR tox inactive.
CC(C)CCOP(=O)(c1ccc(N(C)C)cc1)C(O)c1ccccc1F (stereo not given) was read as Gal4-VP16 FLuc inactive, RORg inh inactive, KB-3-1 tox inactive, SW480 rerep inactive, MCF10A rerep inactive and KB-V1 MDR tox 15µM.
Screening Cc1ccc(C(=O)Nc2ccccc2C(=O)N2CC3(C)CC2CC(C)(C)C3)cc1 (stereo not given) returned Gal4-VP16 FLuc inactive, RORg inh inactive, KB-3-1 tox inactive, SW480 rerep inconclusive, MCF10A rerep 25.9µM and KB-V1 MDR tox inconclusive.
Cc1ccccc1/C=N/Nc1ncnc2nc[nH]c12 was read as Gal4-VP16 FLuc inactive, RORg inh inactive, KB-3-1 tox inactive, SW480 rerep 18µM, MCF10A rerep inactive and KB-V1 MDR tox inactive.
For Cc1cccc(-n2c(CCc3ccccc3)nnc2SCC(=O)c2ccccc2)c1 the results were Gal4-VP16 FLuc 11.2µM, RORg inh inconclusive, KB-3-1 tox inactive, SW480 rerep inactive, MCF10A rerep inconclusive and KB-V1 MDR tox inconclusive.
For OCC[C@H]1C[C@@H](O)[C@H](O)[C@]2(OCc3ccccc32)O1 the results were KB-3-1 tox inconclusive, SW480 rerep inactive[9.22 µM], MCF10A rerep inactive and KB-V1 MDR tox inconclusive.
`CC(C)CN1C(=O)c2ccccc2C1(O)Cc1ccccc1` (stereo not given) gave Gal4-VP16 FLuc 20µM, RORg inh inconclusive, KB-3-1 tox inactive, SW480 rerep inactive, MCF10A rerep inconclusive and KB-V1 MDR tox inactive.
`[O-][N+](=NC1C=Cc2ccccc21)C1C=Cc2ccccc21` (stereo not given) gave KB-3-1 tox inconclusive and KB-V1 MDR tox inactive.

Assay outcomes from PubChem BioAssay.
